# Shown are actives, neighbours in structure and some others; about 1.5% of the full set was active somewhere.
# WRN helicase inh = qHTS for Inhibitors of WRN Helicase. WRN helicase unwinding, fluorescent forked duplex, kinetic. Potency, µM (highest dose often 114 µM), without a hit: at the top dose activity change, negative = inhibition, usual class: inhibitors. AID 651768, 2012. 360,000 compounds, 0.46% hits; note: potency is the fitted concentration of half-maximal effect; % is set by controls: 0 for no effect and ±100 for the full control effect; nearly all actives have a fitted effect of over 55% in size
#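 Screening of the MLSMR collection measured strand separation of a quenched forked DNA duplex (100 nM) by 20 nM WRN with 2 mM ATP, all final. Compounds were preincubated with enzyme 15 min at room temperature.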
# PI5P4K alpha inh = qHTS for Inhibitors of phosphatidylinositol 5-phosphate 4-kinase (PI5P4K); AID 652105, 2013; max response, %; Phosphatidylinositol 5-phosphate 4-kinase type-2 alpha (Homo sapiens), P48426; PI5P4Kalpha enzyme, ADP-Glo luminescence, 60 min; stronger effect = lower value; 330,000 compounds, 1.2% hits; active = max response of -50% or lower; inconclusive = between -30% and -50%; inactive = -30% or higher; note: value at the top dose of about 77 µM; % is set by controls: 0 for no effect and ±100 for the full control effect
#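 ADP-Glo luminescence end-point after a 60 min room-temperature kinase reaction. PI5P4Kalpha and substrate in HEPES pH 7.4 buffer with EGTA, 0.1% CHAPS and 5% DMSO; ATP at 5 microM final.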
# FEN1 inh-1 = qHTS Assay for the Inhibitors of Human Flap endonuclease 1 (FEN1); Potency, µM (highest dose often 114 µM), inactives show at the highest dose activity change, negative = inhibition, usual class: inhibitors; 390,000 compounds, 0.35% hits; Recombinant FEN1 flap cleavage, fluorescence, 15 min; AID 588795, 2011; note: potency is the fitted concentration of half-maximal effect; % is set by controls: 0 for no effect and ±100 for the full control effect; nearly all actives have a fitted effect of over 65% in size
#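 Reaction started by adding substrate (50 nM final) to 10 nM enzyme after 15 min room-temperature compound preincubation. Reads at 0 and 15 min, with data normalized and fitted to a four-parameter Hill equation.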
# PGK inhibitor = qHTS Assay to Find Inhibitors of Phosphoglycerate Kinase; Potency, µM (series often up to 57.5 µM), without a hit: at the top dose activity change, negative = inhibition, usual class: inhibitors; 380,000 compounds, 0.043% hits; Phosphoglycerate kinase, glycosomal (Trypanosoma brucei brucei), P07378; PGK/GAPDH coupled, Kinase-Glo luminescence, 60 min; AID 602233, 2012; note: potency is the fitted concentration of half-maximal effect; % is set by controls: 0 for no effect and ±100 for the full control effect; nearly all actives have a fitted effect of over 60% in size
# Target sequence (P07378 whole entry, looked up): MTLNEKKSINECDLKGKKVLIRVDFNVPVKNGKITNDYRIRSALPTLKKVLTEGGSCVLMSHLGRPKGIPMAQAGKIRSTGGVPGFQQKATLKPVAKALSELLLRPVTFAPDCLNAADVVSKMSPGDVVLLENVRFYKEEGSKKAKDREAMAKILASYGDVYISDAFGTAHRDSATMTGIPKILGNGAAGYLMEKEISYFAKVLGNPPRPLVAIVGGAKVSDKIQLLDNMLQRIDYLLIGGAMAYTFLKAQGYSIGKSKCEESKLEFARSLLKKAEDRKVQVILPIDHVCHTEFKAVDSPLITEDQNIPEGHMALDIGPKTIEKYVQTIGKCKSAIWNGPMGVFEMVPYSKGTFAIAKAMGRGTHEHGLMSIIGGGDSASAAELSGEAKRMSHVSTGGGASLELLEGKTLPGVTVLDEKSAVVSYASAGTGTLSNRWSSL
#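 Luminescent ATP detection (Kinase-Glo Plus) follows a 60-minute room-temperature incubation, with wells lacking PGK as controls. Buffer: 100 mM TEA (pH 7.6), 5 mM MgCl2, 0.01% Tween-20. Coupling enzyme GAPDH (100 nM final) supplies unstable 1,3-BPG in-well.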
# Tb PFK inh = qHTS Assay to Find Inhibitors of T. brucei phosphofructokinase | T. brucei PFK, ADP-Glo luminescence | ATP-dependent 6-phosphofructokinase (Trypanosoma brucei brucei), O15648 | AID 485367, 2010 | 330,000 compounds, 0.17% hits | Potency, µM (top dose mostly 57.5 µM), inactives show top-dose activity, negative = inhibition, hits mostly inhibitors;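 note: potency is the fitted concentration of half-maximal effect; 0% = uninhibited 1x PFK enzyme wells and -100% = no-enzyme wells; nearly all actives have a fitted effect of over 60% in size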
#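 Compounds were pin-transferred as a titration series up to 57 uM into substrate buffer (0.5 mM F6P, 0.1 mM ATP, pH 8.0), then 1.25 nM PFK was added and reactions ran 45 min before ADP-Glo detection.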
# TDP1 block = qHTS Assay for Inhibitors of Tyrosyl-DNA Phosphodiesterase (TDP1); AID 485290, 2010; 350,000 compounds, 0.28% hits; Potency, µM (doses to about 130 µM), inactives show at the highest dose activity change, negative = inhibition, usual class: inhibitors; recombinant TDP1, AlphaScreen DNA substrate cleavage; Tyrosyl-DNA phosphodiesterase 1 (Homo sapiens), Q9NUW8; note: potency is the fitted concentration of half-maximal effect; % is set by controls: 0 for no effect and ±100 for the full control effect; nearly all actives have a fitted effect of over 40% in size
#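 AlphaScreen read-out: signal falls as enzyme removes the 3' tyrosine-FITC from a 5'-biotinylated DNA oligo (15 nM, 5 min, RT). Enzyme was E. coli-made recombinant Tdp1 at 1 nM, exposed to compound for 15 min beforehand; beads 10 ug/ml, 10 min.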
# FEN1 inh-2 = qHTS Assay for the Inhibitors of FEN1: Confirmatory Assay for Cherry-picked Compounds; shares compounds with FEN1 inh-1; FEN1 flap cleavage, TAMRA/BHQ2 fluorogenic DNA substrate; 880 compounds, 79% hits; AID 720498, 2013; Potency, µM, usual class: inhibitors; note: potency is the fitted concentration of half-maximal effect; nearly all actives have a fitted effect of over 60% in size
# * hit, by the source's call; i = inactive; ? = inconclusive; · = no result shown; [ ] = another dose, or the depositor's remark. Unless noted, calls come from the whole dose curve; as a rule, active = well fitted curve in the direction sought with a large enough effect; inconclusive = small, poorly fitted or top-dose-only effect, or another doubt; inactive = no such curve, though single readings can be large; an effect the other way counts as inactive or inconclusive.
SMILES,WRN helicase inh,PI5P4K alpha inh,FEN1 inh-1,PGK inhibitor,Tb PFK inh,TDP1 block,others
N#CC(C#N)=C1C=C2C=C(N3CCCCCC3)CCC2CC1 (centres undefined),15µM*,-0.4,?,·,-1.8%,6.7%,FEN1 inh-2=67.5*
Cc1ccc(-c2nc(CCN3C(=O)c4ccccc4C3=O)cs2)cc1,-3.0%,·,?,-9.4%,0.4%,-3.9%,
COc1cc(/C=N/NC(=O)c2cccc(C(=O)N/N=C/c3ccc(O)c(OC)c3)n2)ccc1O,?,10.3,?,-8.5%,8.6%,·,FEN1 inh-2=1.35*
CC1CC=CC2C1C(=O)N(Cc1ccccc1)C2c1ccc(-c2cc3ccccc3s2)cc1F (centres undefined),·,·,-5.0%,·,·,3.2%,
Oc1ccc(Nc2nc(NCC3CCCO3)c3ccccc3n2)cc1 (centres undefined),35.5µM*,-3.6,?,4.9%,3.8%,1.9%,
NS(=O)(=O)c1ccc(N/N=C/c2ccc(C(=O)O)cc2)c([N+](=O)[O-])c1,-13.6%,-14.0,0.8%,-7.0%,0.7%,-1.4%,
CCN(CC)/[N+]([O-])=N/OCOC(=O)C(C)c1ccc2cc(OC(C)=O)ccc2c1 (centres undefined),·,·,-6.0%,·,·,·,
O=C(/C=C/c1ccco1)NC(=S)Nc1cccc(-c2nc3ccccc3o2)c1,50.1µM*,-64.4*,-14.0%,2.2%,-0.1%,5.9%,FEN1 inh-2=?
Cc1ccc(C)c(N2CCN(C(=O)c3cc(C)nc4c3c(C)nn4-c3ccccc3)CC2)c1,·,·,4.8%,-4.1%,·,-2.1%,
c1ccc2c(NCCc3c[nH]c4ccccc34)c3ccccc3nc2c1,25.1µM*,-8.3,?,i,-1.7%,·,FEN1 inh-2=21.3*
NC(=O)c1cc[n+](CC2=C(C(=O)[O-])N3C(=O)[C@@H](NC(=O)Cc4cccs4)[C@@H]3SC2)cc1,·,·,·,·,·,15.8µM*,
O=C(NN=C1CCCC1)c1ccc(O)cc1O,-0.9%[11.6 µM],-6.7,0.7%,9.4%,0.7%,-0.1%,FEN1 inh-2=42.6*
COc1ccc(C2c3c(ncn(CCc4ccccc4)c3=N)Oc3ccc4ccccc4c32)cc1OC (centres undefined),·,·,·,·,·,4.3%,
COC(=O)[C@@H]1[C@H]2SC(C)(C)[C@H](C(=O)OC)N2C(=O)N1Cc1cc2ccccc2n1S(=O)(=O)c1ccccc1,·,·,-21.7%,·,·,·,
O=C1c2cccc3cc([N+](=O)[O-])cc(c23)C(=O)N1CCN1CCCC1,3.4%[11.6 µM],1.2,14.1µM*,0.9%,-8.0%,-1.3%,FEN1 inh-2=10.7*
CC(/C=C1\SC(=S)N(NC(=O)c2ccc(C)cc2)C1=O)=C\c1ccccc1,-15.3%,0.5,-5.9%,-2.5%,4.4%,7.8%,
Cc1ccc(S(=O)(=O)N(C)CCN(C)c2nc(-c3cccs3)nc3ccccc23)cc1,·,·,-14.1%,·,·,-0.2%,
N#C/C(=C\c1ccc(OCc2ccc(Cl)cc2)cc1)C(=O)Nc1cccc(C(=O)O)c1,?,-1.9,?,?,-11.2%,35.5µM*,FEN1 inh-2=67.5*
c1ccc2c(c1)sc[n+]2CCC1CCCCC1,·,·,3.1%,·,·,·,
Cc1c(N2C(=O)CSC2=S)c(=O)n(-c2ccccc2)n1C,-18.9%,2.4,-4.1%,2.0%,0.2%,-4.6%,
Nc1c(C=C2C=CC(=O)C=C2)c(=O)nc2sc(CC(=O)N3CCCCC3)nn12,-8.5%,?,-26.4%,-12.5%,0.7%,8.0%,
Nc1nccnc1C(=O)OCC(=O)Nc1ccc2[nH]c(=O)[nH]c2c1,?,-9.5,?,-7.9%,?,-13.3%[0.505 µM],FEN1 inh-2=?
O=C(O)c1ccc2c(c1Nc1ccccc1)C(=O)c1ccccc1C2=O,-13.5%[11.6 µM],-54.1*,?,?,-1.5%,-2.7%,
Cn1c(N)c(C(=O)CSc2nnc(-c3c[nH]c4ccccc34)n2C2CC2)c(=O)[nH]c1=O,?,-14.0,20µM*,-17.0%,-5.4%,-11.4%,FEN1 inh-2=42.6*
OCCCNc1c2ccccc2nc2ccccc12,-5.9%[11.6 µM],2.9,22.4µM*,i,-0.6%,·,FEN1 inh-2=21.3*
SMILES,WRN helicase inh,PI5P4K alpha inh,FEN1 inh-1,PGK inhibitor,Tb PFK inh,TDP1 block,others
COc1cc2nc(N3CCOCC3)nc(NC3CCN(Cc4ccccc4)CC3)c2cc1OC,·,·,-9.9%,·,·,·,
N=C1/C(=C\c2coc3ccc(O)cc3c2=O)C(=O)N=C2SC=CN12,56.2µM*,-69.5*,50.1µM*,-7.3%,1.0%,0.0%,FEN1 inh-2=?
CCSC[C@H](NC(=O)[C@H](C)N)C(=O)N[C@@H](CC(=O)O)C(=O)N[C@H](C(=O)N[C@@H](C)C(=O)N[C@H](C(=O)N[C@@H](CSCC)C(=O)N[C@H](C(=O)N[C@H](C(=O)N[C@@H](Cc1cnc[nH]1)C(=O)N[C@@H](CCCNC(=N)N)C(=O)N[C@@H](CC(C)C)C(=O)N[C@@H](C)C(=O)NCC(=O)N[C@@H](CC(C)C)C(=O)N[C@@H](CC(C)C)C(=O)N[C@@H](CO)C(=O)N[C@@H](CCCNC(=N)N)C(=O)N[C@@H](CO)C(=O)NCC(=O)NCC(=O)N[C@H](C(=O)N[C@H](C(=O)N[C@@H](CCCCN)C(=O)N[C@@H](CC(N)=O)C(=O)N[C@@H](CC(N)=O)C(=O)N[C@@H](Cc1ccccc1)C(=O)N[C@H](C(=O)N1CCC[C@H]1C(=O)N[C@H](C(=O)N[C@@H](CC(N)=O)C(=O)N[C@H](C(=O)NCC(=O)N[C@@H](CO)C(=O)N[C@@H](CCCCN)C(=O)N[C@@H](C)C(=O)N[C@@H](Cc1ccccc1)C(N)=O)C(C)C)[C@@H](C)O)C(C)C)C(C)C)C(C)C)[C@@H](C)O)C(C)C)[C@@H](C)O)[C@@H](C)O,·,·,·,·,·,6.2%,
O=C1c2cccc3cc([N+](=O)[O-])cc(c23)C(=O)N1/N=C/c1ccc(O)cc1O,?,?,?,1.7%,-4.6%,5.0%,FEN1 inh-2=42.6*
O=C(NCCCN1CCOCC1)C(=O)N/N=C/c1c(Cl)cccc1Cl,-2.8%,-0.1,6.4%,2.1%,1.9%,-2.5%,
Fc1ccc(N2N=C(c3cccs3)CC2c2ccccc2)cc1 (centres undefined),-5.0%,8.0,-13.0%,i,3.5%,12.6µM*,
Cc1cccc2[nH]cc(/C=C3/C=Nc4ccccc43)c12,·,·,-3.6%,·,·,·,
Cc1ccc(NC(=O)CN2C(=O)S/C(=C\c3ccc(C(=O)O)cc3)C2=O)cc1,1.4%,-5.0,25.5%,-1.1%,-2.3%,·,
O=C(CSc1nnc(-c2ccco2)n1Cc1ccccc1)c1ccccc1,-13.4%,1.5,-8.9%,-0.8%,-5.6%,7.0%,
Cc1ccc(NC(=O)Cn2c(=O)n(Cc3nc(-c4ccccc4)no3)c(=O)c3cc4c(cc32)OCO4)cc1F,·,·,-13.2%,-0.6%,·,2.8%,
CC(C)CN=Cc1c(O)c([N+](=O)[O-])cc2oc3c(c12)CCCC3,?,?,-6.5%,-10.8%,-4.2%,-2.7%,
O=C1C2CC=CCC2C(=O)N1Cc1ccccc1 (centres undefined),-9.7%[57.1 µM],·,-1.6%,-4.0%,0.8%,-1.1%,
Cc1ccc2c(c1)c1ncnc(N3CCN(c4ccccc4)CC3)c1n2C,-1.5%,-2.6,?,2.3%,-5.0%,-2.1%,
